In the library only some 1.3% were active in any assay of this set; here they are far more common.
INS promoter inh: TRM-6 insulin promoter activity inhibition | TRM-6 cells (human fetal islet line), insulin promoter-eGFP reporter, imaging; reporter expression induced with tamoxifen | inhibition, % at 2 µM | hit rate 0.9% among 130,000 | AID 1273;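 active means inhibition above the mean plus 3 SD, with well images judged a real hit on visual review, cut at about 60% in these data, passing the limit was not always enough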
NFkB transloc pot: enhances IL-1B driven NFkB nuclear translocation | HUVEC IL-1B NFkB p65 nuclear translocation imaging | activation, % at 2 µM | hit rate 0.3% among 94,000 | AID 819;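 active means activation above 40%, about the mean plus 3 SD, also judged a hit on visual image review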;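 further: percent activation is computed from the nuclear over cytoplasmic p65 intensity ratio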
IL1B cytotox: HUVEC cytotoxicity counter-screen, IL-1B stimulated | HUVEC cell count loss, Hoechst imaging | cell count reduction, % at 2 µM | AID 845 | hit rate 0.41% among 94,000;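 active means cell count reduction more than 3 SD above the screen-wide mean, cut at about 70% in these data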;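 further: normalized per plate to untreated control cells as the no-loss baseline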
IL1B NFkB inh: blocks IL-1B driven NFkB nuclear translocation in HUVEC cells | inhibition, % at 2 µM | hit rate 0.43% among 94,000 | HUVEC IL-1B NFkB p65 nuclear translocation imaging | AID 796;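 active means inhibition above about 30% together with a positive call from visual inspection of the well image, limit read from the data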;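 further: nuclear over cytoplasmic p65 intensity ratio measured by imaging; 0% = IL-1B stimulated DMSO wells and 100% = unstimulated DMSO wells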
Numbers without * were called inactive; . = no result given.

SMILES | INS promoter inh | NFkB transloc pot | IL1B cytotox | IL1B NFkB inh
CCC(C)(NC(=O)Cc1c[nH]c2ccccc12)C(=O)NC1CCCCC1 (stereo unspecified) | -36 | . | . | .
COC(=O)c1cc(OC)c(OC)cc1NC(=S)N1CCCCC1 | -11 | 12 | -19 | -12
O=C(N/N=C/c1ccccc1)c1ccc(N2CCOCC2)c([N+](=O)[O-])c1 | -42 | . | . | .
Nc1c2c(nc3ccc(Br)cc13)N(Cc1ccccc1)CC2 | 69* | . | . | .
COc1ccc(C=O)cc1Cn1c(C)cc(C)c(C#N)c1=O | -5 | . | . | .
CCCCCN1N=C(C)CC1=O | 67* | . | . | .
Cc1ccc(Nc2nc(N)nc(CN3CCCCCC3)n2)cc1 | 3 | 19 | -52 | -19
CC(=O)Oc1cccc(N2C(=O)C3C(C2=O)C2C=CC3C23CC3)c1 (stereo unspecified) | . | -10 | -25 | 10
O=C(O)c1ccc(NC(=S)Nc2ccccc2)cc1 | 8 | . | . | .
COc1cccc(NC(=O)Cc2ccccc2)c1 | 73* | 21 | -17 | -21
CN1CCC(=NNC(=O)c2cn(-c3ccccc3)nc2-c2ccccc2)CC1 | -33 | . | . | .
Cc1cc(C)n2c(SCc3ccccc3Cl)nnc2n1 | 0 | -31 | 27 | 31*
CCOc1ccccc1NC(=O)c1cccc(S(=O)(=O)N(Cc2ccccc2)c2ccccc2OC)c1 | 13 | . | . | .
O=C(OCc1cncs1)c1cccs1 | 24 | . | . | .
CC1CN(c2ccc(S(=O)(=O)N3CCOCC3)cn2)CC(C)O1 (stereo unspecified) | -21 | -40 | 2 | 40*
COc1ccccc1CNC(=O)COC(=O)[C@H](Cc1c[nH]c2ccccc12)NC(=O)c1cccs1 | -97 | . | . | .
CC(C)CCN1CC(C(=O)N2CCN(c3ccc(F)cc3)CC2)CC1=O (stereo unspecified) | . | 15 | 76* | -15
Cc1cccc(N2CCN(C(=O)c3ccc(CS(=O)(=O)c4ccccc4C)o3)CC2C)c1 (stereo unspecified) | . | 49* | 7 | -48
N#CC(=C1CCCC1)c1nc(-c2ccccc2)cs1 | -3 | -10 | 0 | 10
COc1ccc(CNC(=O)C(c2ccco2)N(Cc2cccs2)C(=O)Cc2cccs2)cc1 (stereo unspecified) | -80 | 41* | -5 | -41
O=C(/C=C/N1CCOCC1)c1coc2ccccc12 | 50 | -8 | -17 | 8
COCCN1C(=O)c2ccccc2C(C(=O)NCCN(C)C)C1c1ccc(F)cc1 (stereo unspecified) | 79* | -4 | 12 | 4
CC(=O)NCCn1c(SCC(=O)NCCC(C)C)nc2ccccc2c1=O | 31 | -99 | 2 | 99*
Cc1onc(-c2ccccc2Cl)c1C(=O)Nc1ccc(-c2cn3cccnc3n2)cc1 | -55 | 6 | -16 | -6
Cc1ccc(NC(=O)COc2ccc3oc4c(c3c2)CCCC4)nc1 | 30 | 16 | 80* | -16
SMILES | INS promoter inh | NFkB transloc pot | IL1B cytotox | IL1B NFkB inh
CCOCCCNc1nc2ccccc2[nH]1 | -31 | 13 | -50 | -13
O=c1c2c(nc3nc(Cc4ccccc4)[nH]n13)CCC2 | 92* | -3 | 26 | 3
CCc1c(C)[nH]c2ccc(C)cc2c1=O | 77* | 7 | -31 | -7
C=CCNc1nc(SCC=C)nc2ccsc12 | 83* | -8 | 41 | 8
O=c1[nH]cnc2scc(-c3ccc(F)cc3)c12 | 36 | 12 | 9 | -12
COc1ccccc1-c1cc(C(=O)N/N=C/C=C/c2ccccc2[N+](=O)[O-])c2ccccc2n1 | 17 | 42* | -2 | -42
COc1ccc(C(=O)COC(=O)C(CCSC)NS(=O)(=O)c2ccc(Cl)cc2)cc1 (stereo unspecified) | 21 | . | . | .
Cc1ccc(S(=O)(=O)Nc2nc(C)c(NC(=O)Nc3ccc(Cl)cc3Cl)s2)cc1 | . | -2 | -38 | 2
CC(C)NC(=O)[C@@H]1C[C@@]1(C)[C@@H](NC(=O)OCc1ccccc1)c1ccccc1 | -55 | . | . | .
Cn1nc(-c2ccc(C(=O)N3CCN(c4ccccc4)CC3)cc2)c2ccccc2c1=O | -11 | -99 | 90* | 99*
Nc1nc2c3ccccc3nc(Cc3ccccc3)n2n1 | 56 | 26 | 0 | -26
Cn1c(N=NC(=O)c2ccccc2)c(O)c2ccccc21 | 4 | . | . | .
O=C(CSc1nnnn1Cc1ccccc1)c1ccccc1F | 93* | . | . | .

Compound activity: PubChem, Columbia University Molecular Screening Center
